# Experimental data from the supplement of paper PMC3545927.
# This is one part of the list. How many sequences the whole screen found active is unknown.
# B1: HC1481 (peptide)
# chain: CATRCFDSTVAGNASASA
# B2: HC611 (peptide)
# chain: CAILQASLLKAGNASASA
# B3: HC2560 (peptide)
# chain: CASTPCSACLAGNASASA
# B4: HC2264 (peptide)
# chain: CAILEVVTSTAGNASASA
# B5: HC1698 (peptide)
# chain: CAMTECSQHLAGNASASA
# B6: HC2018 (peptide)
# chain: CAVTCCSMSYAGNASASA
# B7: HC1367 (peptide)
# chain: CANAEDVVCCAGNASASA
# B8: FS-539 (peptide)
# chain: CAIDRRIARFAGNASASA
# B9: FS-832 (peptide)
# chain: CANCSREARGAGNASASA
# B10: HC313 (peptide)
# chain: CANCSIYPGHAGNASASA
# B11: HC222 (peptide)
# chain: CAIDTLTCGFAGNASASA
# B12: FS-1147 (peptide)
# chain: CAPGSRKRRTAGNASASA
# B13: FS-551 (peptide)
# chain: CANCSRKRRTAGNASASA
# B14: FS-208 (peptide)
# chain: CAVVNRKARFAGNASASA
# B15: FS-171 (peptide)
# chain: CAISERQARFAGNASASA
# B16: HC2526 (peptide)
# chain: CASTPCSMHLAGNASASA
# B17: HC1316 (peptide)
# chain: CAVHGCPLPPAGNASASA
# B18: HC1672 (peptide)
# chain: CAEEECSQHLAGNASASA
# B19: EK2 (peptide)
# chain: CAGDRVYIHPAGNASASA
# B20: HC1715 (peptide)
# chain: CAMEHCSQHLAGNASASA
# B21: HC455 (peptide)
# chain: CAHPDATYSRAGNASASA
# B22: FS-199 (peptide)
# chain: CASWNRVARTAGNASASA
# B23: FS-1037 (peptide)
# chain: CAMPRRRGRFAGNASASA
# B24: HC1387 (peptide)
# chain: CAHHNLVYSTAGNASASA
# B25: FS-372 (peptide)
# chain: CAQWIRVKRTAGNASASA
# B26: FS-204 (peptide)
# chain: CATRSRRGRFAGNASASA
# B27: FS-280 (peptide)
# chain: CAPGSRKARFAGNASASA
# B28: FS-1034 (peptide)
# chain: CALWSRYGRFAGNASASA
# B29: FS-1392 (peptide)
# chain: CAQRSRQKKTAGNASASA
# B30: HC1373 (peptide)
# chain: CASWTGALVTAGNASASA
# B31: HC461 (peptide)
# chain: CAPWITPRCLAGNASASA
# B32: FS-701 (peptide)
# chain: CAPMSRGDRFAGNASASA
# B33: HC2281 (peptide)
# chain: CANLEVVTSTAGNASASA
# B34: FS-1035 (peptide)
# chain: CAMKSRLRRTAGNASASA
# B35: FS-515 (peptide)
# chain: CAVRGRAGRSAGNASASA
# B36: FS-81 (peptide)
# chain: CAQLSRAGRSAGNASASA
# B37: FS-971 (peptide)
# chain: CAAKGRAGRSAGNASASA
# B38: HC1258 (peptide)
# chain: CAPPSVASSSAGNASASA
# B39: HC2113 (peptide)
# chain: CARDVVCCSMAGNASASA
# B40: FS-2302 (peptide)
# chain: CARSARDVSSAGNASASA
# B41: FS-2628 (peptide)
# chain: CADHRRSVDSAGNASASA
# B42: FS-1998 (peptide)
# chain: CARCRRTVSMAGNASASA
# B43: FS-2548 (peptide)
# chain: CARCRRSVSSAGNASASA
# B44: FS-2085 (peptide)
# chain: CARSARPLVQAGNASASA
# B45: FS-3077 (peptide)
# chain: CARSERDVLLAGNASASA
# B46: HC2119 (peptide)
# chain: CAPDVVCCSMAGNASASA
# B47: FS-3073 (peptide)
# chain: CARSARKSNFAGNASASA
# B48: HC1556 (peptide)
# chain: CASVAHDGAGAGNASASA
# B49: HC1362 (peptide)
# chain: CAGSWSTVSSAGNASASA
# B50: FS-3168 (peptide)
# chain: CARSARDTAQAGNASASA
# Target: furin, P09958
# Test: furin cleavage Z-score vs untreated control; higher = more cleavage, active = 3.5 or more, inactive = 1 or less, 8 variable residues between constant flanks
# Description: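 Multiplexed peptide-cDNA fusion cleavage assay. 8-mer variable peptides flanked by constant Cys-Ala (N-term) and Ala-Gly-Asn-Ala-Ser-Ala-Ser-Ala (C-term) and conjugated to a cDNA oligonucleotide were bead-immobilised via the N-terminus. They were treated with purified furin at a 1:10 enzyme:substrate ratio in 50 mM HEPES pH 7.5, 1 mM CaCl2, 100 mM NaCl for 7.5, 15 or 30 min. Released cDNA was counted by next-generation sequencing, and log counts versus no-furin controls were lowess-adjusted and converted to robust Z-scores.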
# furin, P09958, sequence (P09958 whole entry): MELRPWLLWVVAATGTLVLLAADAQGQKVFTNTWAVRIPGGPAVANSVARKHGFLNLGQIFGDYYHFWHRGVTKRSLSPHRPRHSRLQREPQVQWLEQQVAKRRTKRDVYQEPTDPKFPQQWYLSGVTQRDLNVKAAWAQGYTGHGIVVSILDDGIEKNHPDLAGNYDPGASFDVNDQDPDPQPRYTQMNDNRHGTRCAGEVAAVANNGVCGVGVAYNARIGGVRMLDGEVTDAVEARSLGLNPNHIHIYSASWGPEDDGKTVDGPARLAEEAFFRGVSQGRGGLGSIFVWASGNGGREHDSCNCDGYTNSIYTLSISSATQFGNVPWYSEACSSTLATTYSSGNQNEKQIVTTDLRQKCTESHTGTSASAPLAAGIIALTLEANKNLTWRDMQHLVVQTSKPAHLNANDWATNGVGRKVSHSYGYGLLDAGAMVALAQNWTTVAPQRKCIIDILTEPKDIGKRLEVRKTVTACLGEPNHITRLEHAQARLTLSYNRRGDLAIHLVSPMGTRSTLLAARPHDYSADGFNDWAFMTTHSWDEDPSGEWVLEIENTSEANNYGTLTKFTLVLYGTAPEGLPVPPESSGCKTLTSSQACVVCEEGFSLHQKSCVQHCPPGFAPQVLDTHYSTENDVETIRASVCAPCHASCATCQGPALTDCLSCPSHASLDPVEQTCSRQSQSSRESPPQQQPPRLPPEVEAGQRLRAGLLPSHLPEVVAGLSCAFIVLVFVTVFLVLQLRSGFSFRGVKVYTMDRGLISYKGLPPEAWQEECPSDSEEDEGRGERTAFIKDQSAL
Sequence,furin cleavage Z-score (7.5 min),furin cleavage Z-score (15 min),furin cleavage Z-score (30 min)
B1,1.01,0.491 (inactive),0.363 (inactive)
B2,-0.334 (inactive),-0.703 (inactive),-0.0413 (inactive)
B3,0.847 (inactive),-0.78 (inactive),0.791 (inactive)
B4,-1.51 (inactive),-0.366 (inactive),0.122 (inactive)
B5,0.478 (inactive),0.668 (inactive),0.28 (inactive)
B6,0.12 (inactive),-1.47 (inactive),-1.48 (inactive)
B7,-0.652 (inactive),-1.38 (inactive),-0.581 (inactive)
B8,1.87,1.35,3.96 (active)
B9,-1.13 (inactive),-0.942 (inactive),-0.54 (inactive)
B10,0.763 (inactive),-0.054 (inactive),0.871 (inactive)
B11,0.261 (inactive),-0.013 (inactive),0.099 (inactive)
B12,11.2 (active),13.8 (active),9.92 (active)
B13,9.83 (active),9.81 (active),7.5 (active)
B14,6.98 (active),8.16 (active),8.51 (active)
B15,0.813 (inactive),-0.669 (inactive),1.86
B16,0.123 (inactive),0.577 (inactive),0.242 (inactive)
B17,-0.297 (inactive),0.367 (inactive),0.0305 (inactive)
B18,0.0201 (inactive),1.31,0.995 (inactive)
B19,-0.225 (inactive),-0.247 (inactive),-0.383 (inactive)
B20,-0.776 (inactive),-0.0908 (inactive),0.617 (inactive)
B21,-0.242 (inactive),-1.51 (inactive),-2.12 (inactive)
B22,4.98 (active),4.02 (active),5.03 (active)
B23,-0.497 (inactive),1.44,2.55
B24,0.206 (inactive),0.355 (inactive),0.257 (inactive)
B25,10 (active),8.77 (active),8.64 (active)

Sequence,furin cleavage Z-score (7.5 min),furin cleavage Z-score (15 min),furin cleavage Z-score (30 min)
B26,2.71,5.35 (active),4.64 (active)
B27,7.61 (active),8.81 (active),9.66 (active)
B28,0.532 (inactive),1.92,-0.157 (inactive)
B29,-1.4 (inactive),-0.885 (inactive),0.286 (inactive)
B30,1.05,1.42,0.57 (inactive)
B31,1.9,1.18,0.0858 (inactive)
B32,-0.701 (inactive),-0.0648 (inactive),0.556 (inactive)
B33,0.776 (inactive),-1.12 (inactive),-0.725 (inactive)
B34,6.13 (active),6.71 (active),5.42 (active)
B35,1.52,1.9,0.698 (inactive)
B36,6.21 (active),8.4 (active),8.08 (active)
B37,7.82 (active),7.81 (active),6.06 (active)
B38,0.0747 (inactive),0.138 (inactive),0.956 (inactive)
B39,0.281 (inactive),-1.32 (inactive),2.45
B40,9.56 (active),8.78 (active),6.82 (active)
B41,-1.5 (inactive),0.662 (inactive),1.77
B42,1.07,2.14,4.65 (active)
B43,4.14 (active),2.68,3.73 (active)
B44,-2.45 (inactive),0.432 (inactive),-1.67 (inactive)
B45,1.87,-0.515 (inactive),0.482 (inactive)
B46,-0.96 (inactive),1.32,-0.361 (inactive)
B47,-1.18 (inactive),0.463 (inactive),-0.0584 (inactive)
B48,-0.273 (inactive),-3.13 (inactive),0.415 (inactive)
B49,0.499 (inactive),-0.166 (inactive),-0.172 (inactive)
B50,5.29 (active),5.99 (active),5.11 (active)
